Test results published in publication PMC5540273 (PLoS ONE, 2017).
Several values for one entry are separate records, joined by “and”; a condition that tells them apart may be missing. Equal values may be shown once. Read-outs that look alike come from different tables or passages of the source.

Key:
CAMKK1 = settings: concentration: 1 μM, replicates: in singlicate, n = 1
CAMKK2 = settings: concentration: 1 μM, replicates: in singlicate, n = 1
CASK = settings: concentration: 1 μM, replicates: in singlicate, n = 1
CDC2L1 = test system: T1, CDC2L1; settings: concentration: 1 μM, replicates: in singlicate, n = 1
T1 construct: gene CDK11B

CDC2L2 = settings: concentration: 1 μM, replicates: in singlicate, n = 1
CDC2L5 = test system: T2, CDC2L5; settings: concentration: 1 μM, replicates: in singlicate, n = 1
T2 construct: gene CDK13

CDK11 = test system: T3, CDK11; settings: concentration: 1 μM, replicates: in singlicate, n = 1
T3 construct: gene CDK19

CDK2 = settings: concentration: 1 μM, replicates: in singlicate; n = 1
CDK3 = settings: concentration: 1 μM, replicates: in singlicate; n = 1
CDK4-cyclinD1 = settings: concentration: 1 μM, replicates: in singlicate, n = 1
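Note: KINOMEscan kinase panel screen.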

| SMILES | %Inh (CAMKK1) [%] | %Inh (CAMKK2) [%] | %Inh (CASK) [%] | %Inh (CDC2L1) [%] | %Inh (CDC2L2) [%] | %Inh (CDC2L5) [%] | %Inh (CDK11) [%] | %Inh (CDK2) [%] | %Inh (CDK3) [%] | %Inh (CDK4-cyclinD1) [%] | %Inh (CAMKK1; 1 µM) | %Inh (CAMKK2; 1 µM) | %Inh (CASK; 1 µM) | %Inh (CDC2L1; 1 µM) | %Inh (CDC2L2; 1 µM) | %Inh (CDK11; 1 µM) | %Inh (CDC2L5; 1 µM) | %Inh (CDK4-cyclinD1; 1 µM) |
| --- | --- | --- | --- | --- | --- | --- | --- | --- | --- | --- | --- | --- | --- | --- | --- | --- | --- | --- |
| CN1c2ccc(CNc3ccc(F)cc3)cc2-c2c(cnn2C)S1(=O)=O | 0 | 0 | 22 | 0 | 0 | 15 | 0 | 0 | 0 | 13 |  |  |  |  |  |  |  |  |
| c1ccc(-c2n[nH]cc2-c2ccnc3ccccc23)nc1 [GW271431] | 17 | 30 | 0 | 0 | 24 | 0 | 34 | 0 | 0 | 0 |  |  |  |  |  |  |  |  |
| O=C1Cc2cc(Nc3nc(NCc4cccc(S(=O)(=O)C(F)(F)F)c4)ncc3C(F)(F)F)ccc2N1 | 9 | 3 | 0 | 9 | 0 | 12 | 8 | 0 | 0 | 5 |  |  |  |  |  |  |  |  |
| COc1ccc(Nc2nccc(N3CCC(NC(=O)Nc4cc(C)ccc4C)C3)n2)cc1 (stereo not drawn) [GSK1379741] | 0 | 0 | 3 | 0 | 0 | 0 | 70 | 0 | 7 | 0 |  |  |  |  |  |  |  |  |
| COc1ccc(Nc2ncc(C#N)c(Nc3ccccc3C(N)=O)n2)cc1N1CCN(C)CC1.Cl [GSK1558669] | 96.9 | 98.5 | 75 | 0 | 1 | 69 | 0 | 96.3 | 90 | 94.8 |  |  |  |  |  |  |  |  |
| COc1ccc(CNC(=O)NC2CCN(c3ccnc(Nc4ccc(OC)cc4)n3)C2)cc1 (stereo not drawn) [GSK1379727] | 0 | 4 | 16 | 0 | 8 | 0 | 1 | 0 | 13 | 18 |  |  |  |  |  |  |  |  |
| O=C(Nc1n[nH]c2cc(-c3cccc(F)c3)ccc12)C1CC1 [SB-735464] | 18 | 14 | 10 | 2 | 9 | 23 | 0 | 27 | 0 | 8 |  |  |  |  |  |  |  |  |
| CC(C)(C)n1cnc2c(N)ncnc21 [SKF-97359] | 0 | 0 | 0 | 0 | 0 | 0 | 0 | 0 | 0 | 21 |  |  |  |  |  |  |  |  |
| CNc1ncnc2[nH]ncc12 [SKF-18355] | 0 | 0 | 22 | 0 | 0 | 0 | 0 | 0 | 12 | 0 |  |  |  |  |  |  |  |  |
| COc1ccc(S(=O)(=O)NC2CCN(c3cc(C)nc(Nc4cccc(C#N)c4)n3)CC2)cc1.O=C(O)C(F)(F)F [GSK1653539] | 2 | 16 | 0 | 0 | 37 | 0 | 0 | 0 | 0 | 0 |  |  |  |  |  |  |  |  |
| Cc1nnc(-c2ccc(C)c(-c3ccc(C(=O)Nc4ccc(NS(C)(=O)=O)cc4)cc3)c2)o1 [GW702865] | 0 | 0 | 23 | 0 | 8 | 0 | 0 | 0 | 1 | 36 |  |  |  |  |  |  |  |  |
| NS(=O)(=O)c1cccc(-c2ccc3nccc(-c4cccc(S(N)(=O)=O)c4)c3c2)c1 [GW867253] | 13 | 19 | 30 | 0 | 0 | 0 | 13 | 0 | 22 | 0 |  |  |  |  |  |  |  |  |
| Cn1cc(-c2ccc3c(c2)CCN3C(=O)Cc2ccccc2Cl)c2c(N)ncnc21 [GSK2608885] | 25 | 28 | 0 | 0 | 14 | 0 | 0 | 0 | 0 | 0 |  |  |  |  |  |  |  |  |
| N#Cc1ccc(-c2cc(-c3c[nH]nc3-c3ccccn3)ccn2)cc1 [GW693028] | 0 | 2 | 9 | 0 | 0 | 0 | 12 | 0 | 6 | 0 |  |  |  |  |  |  |  |  |
| CN(C1=C(c2ccccc2)C(=O)NC1=O)c1ccccc1 [SB-334860] | 0 | 16 | 17 | 0 | 14 | 0 | 8 | 5 | 8 | 0 |  |  |  |  |  |  |  |  |
| NS(=O)(=O)CCc1cccc(Nc2nccc(-c3c(-c4cccc(NC(=O)c5c(F)cccc5F)c4)nn4ccccc34)n2)c1 [GSK336735] | 0 | 8 | 7 | 11 | 35 | 0 | 14 | 0 | 21 | 0 |  |  |  |  |  |  |  |  |
| C[C@@H](Oc1cc(-n2cnc3ccc(NC(=O)NC(C)(C)C)cc32)sc1C(N)=O)c1ccccc1Cl [GSK346294] | 3 | 24 | 11 | 0 | 13 | 0 | 4 | 0 | 9 | 8 |  |  |  |  |  |  |  |  |

| SMILES | %Inh (CAMKK1) [%] | %Inh (CAMKK2) [%] | %Inh (CASK) [%] | %Inh (CDC2L1) [%] | %Inh (CDC2L2) [%] | %Inh (CDC2L5) [%] | %Inh (CDK11) [%] | %Inh (CDK2) [%] | %Inh (CDK3) [%] | %Inh (CDK4-cyclinD1) [%] | %Inh (CAMKK1; 1 µM) | %Inh (CAMKK2; 1 µM) | %Inh (CASK; 1 µM) | %Inh (CDC2L1; 1 µM) | %Inh (CDC2L2; 1 µM) | %Inh (CDK11; 1 µM) | %Inh (CDC2L5; 1 µM) | %Inh (CDK4-cyclinD1; 1 µM) |
| --- | --- | --- | --- | --- | --- | --- | --- | --- | --- | --- | --- | --- | --- | --- | --- | --- | --- | --- |
| NCCNS(=O)(=O)c1ccc(-c2ccnc3[nH]ccc23)cc1 [GSK977617] |  |  |  |  |  | 0 |  | 0 | 0 | 0 | 31% and 9% | 37% and 16% | 19% and 21% | 0% and 14% | 13% and 15% | 9% and 0% |  |  |
| CC(C)(CN)c1nc(-c2ccc(Cl)c(O)c2)c(-c2ccncc2)[nH]1.O=C(O)C(F)(F)F [SB-477794] | 0 |  |  | 0 |  |  | 0 | 0 | 7 |  |  | 0% and 4% | 18% and 0% |  | 31% and 2% |  | 0% and 30% | 25% and 64% |
| CC(C)Oc1ccc2c(-c3ccnc(Nc4ccc(N5CCN(C)CC5)cc4)n3)cnn2n1 [GW696155] | 40 | 44 | 23 | 63 | 51 | 0 | 19 | 0 | 17 | 94.4 |  |  |  |  |  |  |  |  |
| Nc1nc(-c2ccc3c(N)n[nH]c3c2)cc(N2CCCC2)n1 [GSK2227430] | 0 | 10 | 0 | 0 | 14 | 0 | 1 | 0 | 0 | 0 |  |  |  |  |  |  |  |  |
| Cc1nnc(-c2ccc3occ(-c4ccc(C(C)O)cc4)c3c2)o1 (stereo not drawn) | 12 | 14 | 4 | 1 | 4 | 22 | 0 | 5 | 4 | 0 |  |  |  |  |  |  |  |  |
| COc1ccc(COc2cc(-n3cnc4ccccc43)sc2C(N)=O)cc1 [GSK1024304] | 4 | 13 | 0 | 0 | 0 | 0 | 22 | 0 | 9 | 0 |  |  |  |  |  |  |  |  |
| O=C(Nc1cccc(-c2nn3ncccc3c2-c2ccnc(Nc3cccc(C(F)(F)F)c3)n2)c1)c1c(F)cccc1F [GSK299495] | 0 | 8 | 13 | 0 | 19 | 0 | 15 | 0 | 3 | 0 |  |  |  |  |  |  |  |  |
| O=c1cc(N2CCOCC2)nc2n(Cc3cccc4ccccc34)ccn12 [GSK2333389] | 0 | 0 | 0 | 0 | 0 | 0 | 0 | 12 | 0 | 0 |  |  |  |  |  |  |  |  |
| Cc1cccc(-c2nc(-c3ccc(S(C)(=O)=O)cc3)sc2-c2ccncc2)c1 | 4 | 5 | 0 | 0 | 0 | 9 | 0 | 14 | 3 | 0 |  |  |  |  |  |  |  |  |
| Cl.Oc1cccc(Nc2ccnc3cc(-c4ccncc4)ccc23)c1 [GW494601] | 0 | 29 | 10 | 0 | 10 | 0 | 4 | 0 | 0 | 0 |  |  |  |  |  |  |  |  |
| COc1cc(Nc2nccc(N3CCC(NC(=O)c4cccc(NC(C)=O)c4)C3)n2)cc(OC)c1OC (stereo not drawn) [GSK1379754] | 0 | 11 | 1 | 0 | 2 | 0 | 20 | 2 | 0 | 0 |  |  |  |  |  |  |  |  |
| O=C1NC(=O)C(N2CCc3ccccc32)=C1c1cccc(Cl)c1 [SB-408010] | 7 | 0 | 0 | 0 | 5 | 0 | 0 | 0 | 0 | 0 |  |  |  |  |  |  |  |  |
| Cc1ccc(C(=O)NCC(N)=O)cc1-n1c(C)cc(OCc2ccc(F)cc2F)c(Br)c1=O | 3 | 0 | 0 | 7 | 20 | 0 | 0 | 0 | 0 | 0 |  |  |  |  |  |  |  |  |
| c1ccc(-c2cc(-c3c[nH]nc3-c3ccccn3)ccn2)cc1 [GW576604] | 5 | 24 | 0 | 0 | 16 | 0 | 11 | 13 | 0 | 0 |  |  |  |  |  |  |  |  |
| Cc1c(Cn2c(C)nn3c(=O)cc(N4CCOC(C)C4)nc23)cccc1C(F)(F)F (stereo not drawn) [GSK2344444] | 0 | 0 | 0 | 0 | 0 | 0 | 0 | 0 | 4 | 0 |  |  |  |  |  |  |  |  |
| COc1cc2c(cc1OCCN1CCN(C)CC1)ncc1c3ccc(C#N)cc3[nH]c21 | 86 | 70 | 8 | 7 | 7 | 0 | 0 | 2 | 0 | 0 |  |  |  |  |  |  |  |  |
